# Source: paper PMC4336329 (PLoS ONE, 2015)
# The whole screen tested about 310,000 compounds, of which about 14,000 (4.5%) showed an effect of 50% or more. Effects have a minus sign here. Only a selection was taken, and strong results are over-represented in it overall.
# Biological target: human ether-à-go-go-related gene (hERG) potassium channel (human, UniProt Q12809)
# Test: primary screen, population patch clamp on CHO cells stably expressing hERG; higher = less effect of the substance
# 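Further: peak tail current of the secondary pulse compared with the same well before compound.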
# Chain of human ether-à-go-go-related gene (hERG) potassium channel (Q12809 whole entry, looked up): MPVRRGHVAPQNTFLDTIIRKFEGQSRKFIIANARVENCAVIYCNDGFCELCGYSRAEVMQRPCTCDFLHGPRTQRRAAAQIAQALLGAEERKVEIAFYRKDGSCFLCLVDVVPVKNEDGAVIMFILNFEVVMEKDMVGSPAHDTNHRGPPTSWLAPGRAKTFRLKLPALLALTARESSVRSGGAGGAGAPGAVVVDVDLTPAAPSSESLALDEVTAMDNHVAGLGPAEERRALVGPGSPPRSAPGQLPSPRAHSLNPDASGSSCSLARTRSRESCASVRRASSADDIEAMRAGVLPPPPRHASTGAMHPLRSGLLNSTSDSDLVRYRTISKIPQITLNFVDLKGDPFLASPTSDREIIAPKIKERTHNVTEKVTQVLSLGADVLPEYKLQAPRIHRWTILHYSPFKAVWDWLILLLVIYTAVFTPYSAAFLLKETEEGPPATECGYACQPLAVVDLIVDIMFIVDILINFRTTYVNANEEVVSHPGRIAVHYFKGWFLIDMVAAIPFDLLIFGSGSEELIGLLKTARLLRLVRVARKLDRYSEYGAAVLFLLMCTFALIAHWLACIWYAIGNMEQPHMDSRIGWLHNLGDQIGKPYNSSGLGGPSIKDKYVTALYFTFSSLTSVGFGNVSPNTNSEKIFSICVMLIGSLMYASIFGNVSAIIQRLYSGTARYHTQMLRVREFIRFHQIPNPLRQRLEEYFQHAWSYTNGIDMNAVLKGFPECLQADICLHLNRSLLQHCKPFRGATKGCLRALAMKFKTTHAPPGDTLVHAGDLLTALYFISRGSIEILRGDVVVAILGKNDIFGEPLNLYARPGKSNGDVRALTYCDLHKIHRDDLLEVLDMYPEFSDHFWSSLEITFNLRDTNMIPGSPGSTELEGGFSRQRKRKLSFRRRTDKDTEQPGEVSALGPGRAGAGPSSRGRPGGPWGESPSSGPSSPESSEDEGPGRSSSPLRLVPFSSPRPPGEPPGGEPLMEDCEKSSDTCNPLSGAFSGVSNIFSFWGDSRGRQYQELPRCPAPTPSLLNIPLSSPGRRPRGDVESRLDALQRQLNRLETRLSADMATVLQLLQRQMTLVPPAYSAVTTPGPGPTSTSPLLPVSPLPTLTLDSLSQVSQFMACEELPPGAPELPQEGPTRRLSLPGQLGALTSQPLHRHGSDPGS
row,Compound,"hERG current change (%, negative = inhibition) at 10uM"
1,CCCCc1nc2ccccc2c(NC(=O)CN(CC)CC)c1CCC.O=C(O)C(=O)O,-26.8%
2,COc1ccc(S(=O)(=O)NC2CC(C)(C)NC(C)(C)C2)c2ccccc12,6.47%
3,Cc1ccc2cc(CN(CCCN(C)C)C(=O)NCc3ccccc3)c(=O)[nH]c2c1C,-34.1%
4,O=C(NCc1cccs1)[C@@H]1CSC2c3ccccc3C(=O)N21 (some centres unmarked),8.92%
5,O=[N+]([O-])c1ccc(NCCNCCOc2nonc2-c2ccccc2)c([N+](=O)[O-])c1,-68.6%
6,CCN(CC(=O)Nc1cc(Cl)ccc1C)C(=O)CCc1nc2ccccc2c(=O)[nH]1,-67.3%
7,COc1ccc(N2CCN(C(=O)C3(C)CC3(Cl)Cl)CC2)cc1 (centres unmarked),2.66%
8,O=C(O)c1cn(-c2ccccc2)nc1-c1cccnc1,-1.94%
9,CN(C)S(=O)(=O)Nc1cccc(Br)c1,-14.2%
10,Cc1ccc(NC(=O)C(c2ccccc2)N2CCN(CC(=O)N3CCOCC3)CC2)cc1 (centres unmarked),-43%
11,COCCNC(=O)Nc1ccc2nc(-c3ccco3)c(-c3ccco3)nc2c1,4.08%
12,O=C(C1CC1)N1CCN(c2ccc([N+](=O)[O-])cc2)CC1,-61.8%
13,O=C(N/N=C\c1ccc(-c2ccc([N+](=O)[O-])cc2)o1)C1COc2ccccc2O1 (centres unmarked),-7.36%
14,CC(=O)Nc1ccc(S(=O)(=O)NCC2CCC(C(=O)N3CCCCCC3)CC2)cc1 (centres unmarked),5.67%
15,COc1ccc(C2NC(=O)CCC2[N+](=O)[O-])c(OC)c1OC (centres unmarked),12.2%
16,O=C(c1noc2c1CCCC2)N1CCCC(N2CCN(c3ccccc3F)CC2)C1 (centres unmarked),-28%
17,COc1cccc(CN(C)C(=O)C2CC(=O)N(c3ccc4c(c3)OCCO4)C2)c1 (centres unmarked),12.1%
18,Cc1ccc(S(=O)(=O)N2CCN(C(=O)CCOc3cc(C)ccc3C)CC2)cc1,-32.8%
19,CN(C)S(=O)(=O)c1cccc(NC(=S)NC2CCCCC2)c1,6.69%
20,CCCCc1cn([C@@H](CCCCN)C(=O)N2CCNCC2)nn1.Cl,18.8%
21,CCCc1cc(=O)oc2cc(OCC(=O)N3CCN(Cc4ccc5c(c4)OCO5)CC3)ccc12,-57%
22,O=C1CS/C(=N\NC(=O)c2ccccc2)N1,15.6%

row,Compound,"hERG current change (%, negative = inhibition) at 10uM"
1,O=C(CCCn1c(=S)[nH]c2ccccc2c1=O)N1CCCCC1,-10.4%
2,O=C(CN1CCN(S(=O)(=O)N2CCCCC2)CC1)Nc1ccc(Cl)c(Cl)c1,-28.2%
3,CCOC(=O)c1c(NC(=O)Cn2cnc3scc(-c4ccc(C)cc4)c3c2=O)sc(C)c1C,-14.5%
4,O=C(NCCCn1ccnc1)C(=O)NCC(c1ccco1)N1CCN(c2ccccc2)CC1 (centres unmarked),1.01%
5,COc1ccc2ncc(S(=O)(=O)c3ccccc3)c(N3CCC4(CC3)OCCO4)c2c1,-63.3%
6,COc1ccc(N2CC(C(=O)OCC(=O)c3ccc(C)cc3)CC2=O)cc1 (centres unmarked),13.9%
7,CC(C)(C)NC(=O)C(Cc1ccccc1)NS(=O)(=O)c1cccc2nsnc12 (centres unmarked),-1.39%
8,Cc1cc(N2CCCC2)nc2ccc(NC(=S)NC(C)C)cc12,-71.6%
9,CC(=O)Nc1ccc(-c2cc(C(=O)O)c3ccccc3n2)cc1,17.2%
10,CN1CCN(c2ccc(Cl)cc2NC(=O)CCN2C(=O)c3ccccc3C2=O)CC1,-7.06%
11,c1ccc(CCNc2nc(-c3ccccn3)nc3ccccc23)cc1,-78.6%
12,CC(=O)c1cccc(NC(=O)N2C3CCCC2CC(NC(=O)C2CC2)C3)c1 (centres unmarked),17.2%
13,CCOc1ccc2ccccc2c1CNCCc1ccc(S(N)(=O)=O)cc1.Cl,-73.1%
14,CCN(CC)C(=O)Oc1ccc2c(=O)c(-c3ccc(OC)cc3)c(C)oc2c1,-35.8%
15,O=C(Nc1ccccc1F)c1ccc(CN2CCN(c3ccccc3)CC2)cc1,-70.7%
16,CCOc1cc2c(cc1OCC)C(c1ccccc1)N(c1ccccc1)C(=O)C2 (centres unmarked),-6.2%
17,CCOC(=O)c1c(CS(=O)(=O)c2ccccc2)n(C)c2cc(Br)c(O)cc12,5.4%
18,O=C(O)c1cccnc1Nc1ccc(Cl)cc1,25%
19,CCC(C)(C)NC(=O)C(c1ccc(OC)cc1)N(CCOC)C(=O)CCC(=O)Nc1nccs1 (centres unmarked),0.428%
20,Cc1nc2ccccc2n1/N=C/c1ccc([N+](=O)[O-])s1,-12.3%
21,O=C(/C=C/c1ccccc1)N/C(=C/c1ccccc1)C(=O)N1CCCCC1,-58.7%
22,COc1ccc2c(c1)OC[C@H]1[C@H]2N2C(=O)CN(CC3CCCO3)C(=O)[C@@]2(C)[C@H]1c1ccccc1 (some centres unmarked),-1.62%
